Source: PubChem BioAssay
Shiga inhibitor: blocks Shiga toxin action in Vero cells. Vero cells, Shiga toxin protein synthesis inhibition reporter. inhibition, % at 38.7 µM. 290,000 compounds, 9.2% hits. AID 2315; in the data active = inhibition mostly above about 28%, no sharp cut-off; inactive = mostly below about 43%; also: 0% is about no effect
LmPK inh: LmPK (Leishmania mexicana) enzyme inhibition; Q27686; purified LmPK, Kinase-Glo ATP luminescence, 1 h; Potency, µM (doses to about 57.5 µM), without a hit: at the top dose activity change, negative = inhibition, most hits filed as inhibitors; 290,000 compounds, 0.37% hits; AID 1721; also: potency is read from the fitted curve at half-maximal effect; % is scaled to controls: 0 for no effect and ±100 for the full control effect
Target sequence (Q27686 whole entry, looked up): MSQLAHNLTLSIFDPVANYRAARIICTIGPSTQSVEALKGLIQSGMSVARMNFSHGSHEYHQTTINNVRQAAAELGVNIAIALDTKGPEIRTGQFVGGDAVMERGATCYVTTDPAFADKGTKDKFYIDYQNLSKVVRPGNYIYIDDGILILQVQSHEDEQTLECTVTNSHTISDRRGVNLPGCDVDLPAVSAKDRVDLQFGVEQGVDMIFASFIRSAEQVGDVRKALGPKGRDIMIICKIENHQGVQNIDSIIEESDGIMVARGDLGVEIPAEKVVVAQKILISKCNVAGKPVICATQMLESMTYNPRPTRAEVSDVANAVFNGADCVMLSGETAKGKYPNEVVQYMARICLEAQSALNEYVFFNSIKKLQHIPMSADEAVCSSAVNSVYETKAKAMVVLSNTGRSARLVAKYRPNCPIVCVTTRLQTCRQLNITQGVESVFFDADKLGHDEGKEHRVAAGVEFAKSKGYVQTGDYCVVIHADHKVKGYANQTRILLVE
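qHTS format; LmPK 0.1 nM; substrates PEP 0.5 mM and ADP 0.1 mM. One-hour room-temperature incubation, then coupled luciferase luminescence; 0.5 nM enzyme wells mark activation.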
Giardia FBPA inh: Giardia lamblia aldolase inhibition; purified Giardia FBPA; A8B2U2; 290,000 compounds, 0.71% hits; Potency, µM (highest dose often 59.6 µM), inactives show at the top dose activity, negative = inhibition, hits mostly inhibitors; also: potency is read from the fitted curve at half-maximal effect; % is scaled to controls: 0 for no effect and ±100 for the full control effect; nearly all actives have a fitted effect of over 55% in size
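Giardia FBPA (40 nM reagent) was preincubated 10 min at RT with compound (up to 57.5 uM final), then substrate plus GAPDH/TPI/NAD/arsenate coupling system with diaphorase/resazurin was added; resorufin fluorescence (525/598 nm) was read after 20 min.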
CHX counter: counter-screen hit for Shiga toxin inhibitors, cycloheximide; cell reporter, cycloheximide protein synthesis inhibition counterscreen; max response, %; 300,000 compounds, 12% hits; AID 2314; in the data active = max response mostly above about 13%, no sharp cut-off; inactive = mostly below about 14%; also: read at 38.3 µM for the half of the compounds with a filed dose; 0% is about no effect
Sm TGR inh: S. mansoni TGR enzyme inhibition. Q962Y6. purified TGR, DTNB reduction, TNB absorbance 405 nm. Potency, µM (titrated, usually from 114 µM), for the others: at the highest dose activity change, negative = inhibition, hits mostly inhibitors. 360,000 compounds, 3% hits. AID 485364; also: potency is read from the fitted curve at half-maximal effect; % is scaled to controls: 0 for no effect and ±100 for the full control effect; nearly all actives have a fitted effect of over 60% in size
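TGR 20 nM + NADPH 100 uM (dispensed conc.), cpd preinc 15 min RT; start with NADPH (500 uM addition) then DTNB (15 mM addition). Kinetic TNB absorbance, 405 nm filter. Four-parameter Hill fit across titration.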
Tb PYK inh: blocks Trypanosoma brucei pyruvate kinase; 410,000 compounds, 0.12% hits; AID 624173; Potency, µM (doses to about 76.8 µM), for the others: at the top dose activity, negative = inhibition, hits mostly inhibitors; Q57TT1; TbPYK enzyme, Kinase-Glo Plus ATP luminescence, 45 min; also: potency is read from the fitted curve at half-maximal effect; % is scaled to controls: 0 for no effect and ±100 for the full control effect; nearly all actives have a fitted effect of over 50% in size
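ADP (130 uM final) triggers the TbPYK reaction after compound addition; incubation is 45 min at room temperature. Kinase-Glo Plus is then added and luminescence imaged. Normalized data are fitted to concentration-effect curves.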
* marks the source's active call; other numbers are inactive results; ? = inconclusive; nt = not tested or not shown; + = active, no number; [ ] = another dose, or the depositor's remark. This is one part of a sample in which hits are shown more often than they occur. Unless noted, calls follow the shape of the dose curve; as a rule, active = well fitted curve in the direction sought with a large enough effect; inconclusive = small, poorly fitted or top-dose-only effect, or another doubt; inactive = no such curve, though single readings can be large; an effect the other way counts as inactive or inconclusive.

SMILES | Shiga inhibitor | LmPK inh | Giardia FBPA inh | CHX counter | Sm TGR inh | Tb PYK inh
CCOc1ccc(NS(=O)(=O)c2ccc(-c3cc(C)no3)s2)cc1 | nt | nt | nt | nt | -2% | -7%[15.4 µM]
O=C(COC(=O)C12CC3CC(CC(O)(C3)C1)C2)Nc1ccc(Br)cc1F | nt | nt | nt | nt | 2% | -4%
CC1CC(C)CN(S(=O)(=O)c2ccc(NC(=O)c3ccc(=O)[nH]c3)cc2)C1 (stereo unspecified) | nt | nt | nt | nt | -17% | -7%
CC(=O)c1cccc(Nc2nc(-c3cccnc3)cs2)c1 | 58* | -5% | 3% | 51* | -5% | -1%
O=C(Nc1ccc(OCc2cc(=O)n3c4c(sc3n2)CCCC4)cc1)c1ccc(F)cc1 | nt | nt | nt | nt | 5% | 3%
Cc1ccc(NC(=O)Nc2ccc3c(c2)nc(C)n3C)cc1C | 108* | -1% | 0% | 45* | 5% | nt
COc1ccc(OC)c(NC(=O)N2C[C@H]3C[C@@H](C2)c2cccc(=O)n2C3)c1 | -5 | -7% | 10% | 2 | 0% | 1%
c1ccc(-c2csc(N3CCCCCC3)n2)cc1 | + | -1% | -4% | 33* | -2% | -14%
C1CCN2CC3CC(CN4CCCC[C@@H]34)C2C1 (stereo partly specified) | nt | nt | 3% | nt | nt | nt
Nc1c(CC(=O)O)cccc1C(=O)c1ccccc1 | nt | nt | nt | nt | nt | -7%
O=C(/C=C/c1ccccc1[N+](=O)[O-])Nc1ccccc1 | 101* | ? | -8% | 36* | 9% | 2%
COC(=O)C1=C(c2c(C)noc2C)C[C@@H]2CC[C@H]1N2C(=O)N1CCOCC1 | nt | nt | nt | nt | 50µM* | 1%
CCCOC(=O)Nc1ccc(N2CCCCC2)cc1 | 56* | -2% | -2% | 34* | 0% | -26%
Cc1c(/C=N/NC(=O)c2ccc(O)cc2)c2ccccn2c1C(=O)c1ccc(F)cc1 | 9 | 3% | 0% | 1 | 7% | 0%
CCOC(=O)N1CCC(N2Cc3cccc(C(=O)Nc4ccccc4OC)c3C2=O)CC1 | -10 | 13% | nt | 2 | -18% | 3%
C#CCNC(=O)C1=C[C@H](c2ccc(Br)cc2)C[C@H](OCc2ccc(CO)cc2)O1 | 9 | 3% | 2% | 2 | ? | 1%
COc1cc(/C=C2\SC(N)=NC2=O)cc(Br)c1O | nt | 1% | -15% | -2 | -32% | -7%
Cc1cccc(C(=O)NC2=NC(c3ccc(Cl)cc3)CC(=O)N2)c1 (stereo unspecified) | nt | nt | nt | nt | -1% | -8%
COc1cccc(/C=C/c2[nH]c(=O)[nH]c(=O)c2[N+](=O)[O-])c1O | 17 | -18% | -4% | 15 | 35µM* | 0%
CC(=O)OCC1=C(C(=O)O)N2C(=O)C(NC(=O)CCn3nc(C)c(Cl)c3C)C2SC1 (stereo unspecified) | -11 | 12% | -8% | 4 | 28µM* | 5%
CCOC(=O)C1(CC2CC2)CCN(C(=O)c2cc(C3CC3)nc3ccccc23)CC1 | 55* | -9% | -19% | 34* | 11% | 3%
CCCc1c(C(=O)N2CCN(c3ccccc3OC)CC2)cnn1-c1ccccc1 | 20 | 3% | 0% | 0 | -1% | 1%
NC1=CC(=O)c2cccc3cccc1c23 | -2 | -2% | 20µM* | -4 | -35% | nt
OC[C@@H]1O[C@H](OC2[C@@H](O)[C@@H](O)[C@@H](O)O[C@@H]2CO)[C@H](O)[C@@H](O)[C@@H]1OC1O[C@H](CO)[C@@H](O)[C@H](O)[C@@H]1O (stereo partly specified) | -5 | nt | -19% | -4 | nt | nt
Cc1ccc2c(c1)COc1c3ccc(C(=O)O)cc3nn1-2 | -8 | ? | 0% | -4 | -7% | ?
SMILES | Shiga inhibitor | LmPK inh | Giardia FBPA inh | CHX counter | Sm TGR inh | Tb PYK inh
O=C(/C=C/c1ccccc1Cl)Nc1cccc(O)c1 | 78* | -11%[11.5 µM] | -20% | 26* | 4% | -6%
CC(=O)c1sc(Nc2nc3ccc(F)cc3s2)nc1C | 97* | 0% | -1% | 52* | 8% | 0%
O=C1CCC/C1=C\Nc1ccc(Cl)c([N+](=O)[O-])c1 | 18 | 2% | -16% | 9 | ? | -1%
COc1ccc(C(=O)Nc2cccc(N(C)S(C)(=O)=O)c2)cc1OC | 60* | -27% | -2% | 26* | 2% | -7%
CC(C)c1nnc(NC(=O)c2cc3ccccc3o2)s1 | 111* | -2% | ? | 33* | 2% | -3%
CCCOc1ccc(C2CC(=O)NC2=O)cc1 (stereo unspecified) | 24 | 4% | 0% | -4 | 0% | -21%
Cc1ccc(NC2=C/C(=N/S(=O)(=O)c3cccs3)c3ccccc3C2=O)cc1 | 145* | -8% | ? | 48* | -19% | -15%
COc1ccc(/C=C/c2nc(-c3ccccc3O)n[nH]2)cc1 | 74* | -16% | -20% | 70* | -3% | -8%
COc1ccc(/C=N/OCC(=O)Nc2cc(C)on2)cc1OC | -5 | -5% | 10% | 6 | 2% | 5%
COc1ccc(C(C(C(=O)c2cccs2)N2CCOCC2)N2CCOCC2)cc1OC (stereo unspecified) | 11 | 5% | -5% | 16* | ? | 0%
Cc1ccc(S(=O)(=O)/N=C2\C=C(Nc3ccc(O)cc3)C(=O)c3ccccc32)cc1 | nt | nt | nt | nt | nt | -26%
CCOc1ccc(C(=S)NC2CCCCC2)cc1 | 139* | 1% | -9% | 52* | 9% | -10%
O=S(=O)(Nc1ccc2oc(-c3ccccc3)nc2c1)c1ccccc1 | 51 | 2% | -29% | 31* | 17% | 2%
Cc1ccc2cc(C3C(C#N)=C(N)Oc4c3ccc3cccnc43)c(=O)[nH]c2c1 (stereo unspecified) | -3 | 2% | ? | 8 | 11µM* | 50%
O=C1CCCC2=C1C(Cc1ccccc1)C1=C(CCCC1=O)O2 | -10 | -8% | -11% | -2 | 10µM* | -2%
O=C(Nc1ccc([N+](=O)[O-])cc1)Nc1ccc2c(c1)OCCO2 | 129* | 6% | -2% | 55* | 2% | 1%
N#Cc1cc(C#N)c(N2CCN(c3ccccn3)CC2)nc1N | 60* | 0% | 4% | 44* | 8% | -7%
CCCCCCSc1nnc(N)s1 | 7 | -4% | 1% | 16 | 6% | 2%
O=C(Nc1ccc(F)cc1F)c1ccc(-n2cnnc2)cc1 | nt | nt | nt | nt | 6% | -4%
Cc1cccc(NC(=S)NC(=O)c2cccs2)n1 | 115* | -4% | -28% | 24* | 45% | -4%
Cc1cc(N2CCCCC2)n2ncc(-c3ccc(Cl)cc3)c2n1 | 39 | 15% | -8% | 29* | -1%[11.4 µM] | 1%
Cc1ccnc(N2C(=O)c3ccccc3C2Nc2cccc(C)c2C)c1 (stereo unspecified) | 28* | -2% | 2% | 15* | 1% | 1%
COc1ccc(NC2=CC(c3ccc(OC)c(OC)c3)N(c3ccc(OC)cc3)C2=O)cc1 (stereo unspecified) | -9 | -1% | -16% | 5 | -32% | -16%
Cc1ccc(-c2nnc(NC(=O)c3ccc([N+](=O)[O-])o3)o2)c(C)c1 | nt | nt | nt | nt | ? | -22%
O=C(COC(=O)c1cccnc1SCC(=O)NCc1ccccc1)NCc1ccccc1 | 4 | 2% | -1% | 11 | -15% | 1%
C/C(=N/OC(=O)C1CC12CCC2)c1ccc(Br)cc1 (stereo unspecified) | 156* | 3% | 1% | 68* | -7% | 0%
Cc1ccc(-c2nc3cc(Cl)ccc3o2)cc1NC(=O)c1cc2ccccc2o1 | nt | nt | nt | nt | -11% | 1%
